The target of this test is Menin (Homo sapiens) (UniProt O00255). As to the kind of experiment: Confirmation of Inhibitors Targeting the Menin-MLL Interaction in MLL Related Leukemias: Confirmation in an HTRF (commercial TR-FRET) Assay using His-tagged menin and biotin-labeled MLL peptide. Summed up:
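Compounds were incubated 1 hr at ambient with a preformed His6-menin (200 nM)/biotinylated MLL-w.t. peptide (80 nM) complex in Tris pH 7.5 buffer; anti-His Eu-cryptate (3.5 nM) and SA-XL665 (10 nM) added, TR-FRET read after 1h.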
In general terms: Time-resolved FRET reads energy transfer from a long-lived donor to a nearby acceptor.

SMILES strings stand for the structures. Results filed as inconclusive are left out. A call without a number means that no potency is given here. Active and inactive are the calls of the source. Calls come from the whole dose curve; as a rule, active = well fitted inhibition curve with a large enough effect; inconclusive = small, poorly fitted or top-dose-only effect, or effect the other way; inactive = flat fitted curve, though single readings scatter.
Potency is the fitted concentration of half-maximal effect.

Sequence of Menin (Homo sapiens) (O00255 whole entry, looked up): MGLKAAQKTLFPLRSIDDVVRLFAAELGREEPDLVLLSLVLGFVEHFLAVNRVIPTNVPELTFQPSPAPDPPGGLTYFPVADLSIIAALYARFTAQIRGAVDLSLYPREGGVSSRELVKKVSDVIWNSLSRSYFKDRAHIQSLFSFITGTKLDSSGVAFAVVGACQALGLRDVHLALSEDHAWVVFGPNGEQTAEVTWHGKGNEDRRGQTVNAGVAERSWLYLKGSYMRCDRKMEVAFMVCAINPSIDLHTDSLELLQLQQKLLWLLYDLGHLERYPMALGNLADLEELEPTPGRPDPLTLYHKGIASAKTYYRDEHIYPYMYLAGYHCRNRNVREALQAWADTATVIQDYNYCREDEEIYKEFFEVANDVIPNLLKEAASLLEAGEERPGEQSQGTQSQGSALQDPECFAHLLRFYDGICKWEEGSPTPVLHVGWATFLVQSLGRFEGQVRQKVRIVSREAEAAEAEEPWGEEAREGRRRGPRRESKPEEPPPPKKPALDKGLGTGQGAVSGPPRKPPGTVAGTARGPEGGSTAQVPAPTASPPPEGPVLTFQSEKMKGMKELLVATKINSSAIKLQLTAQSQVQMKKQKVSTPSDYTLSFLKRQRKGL

Turning to `COc1ccccc1CNCC(=O)Nc1ccc(C#N)cc1`, the Potency result is “inactive”.

For the compound `O=C(Nc1ccc(F)c(Cl)c1)c1cc(-c2ccco2)on1`, the Potency result is “inactive”.

As for `O=C(NNCS(=O)(=O)O)c1ccncc1`, the Potency result was “inactive”.

As for `O=c1c2ccccc2nc(N/N=C/c2c(O)ccc3ccccc23)n1O`, the Potency result was “inactive”.

With `CN(C)[C@H]1C(=O)C(C(=O)NCN2CCCC2)=C(O)[C@]2(O)C(=O)C3=C(O)c4c(O)cccc4[C@](C)(O)[C@H]3C[C@H]12`, the Potency is 70.7 µM (active).

Regarding `N#Cc1ccc(Cl)cc1NC(=O)CNCc1cccs1`, the Potency entry was “inactive”.

Take `COc1ccc(OC)c(C(c2c(C)[nH][nH]c2=O)c2c(C)[nH][nH]c2=O)c1`: the Potency entry was “inactive”.

For the compound `CCOC(=O)C1CCN(CC(O)COCc2ccccc2)CC1` (centres undefined), the Potency entry is “inactive”.

Regarding `Cc1nn(-c2ccccc2)c2nc(N)c(C(N)=O)cc12`, the Potency entry was “inactive”.

For the compound `Cc1ccc(C(=O)Sc2cccccc2=O)cc1`, the Potency entry is “inactive”.

As for `CCN(CCn1cccn1)Cc1ccccc1OCC(O)CN1CCc2ccccc2C1` (centres undefined), the Potency entry was “inactive”.

Regarding `CCOc1ccc(CCNC(=O)C(C)N2C(=O)CC(C)(C)Sc3ccccc32)cc1` (centres undefined), the Potency result is “inactive”.

With `O=c1[nH]nc(Cc2ccc(-c3ccc(Cl)cc3)o2)c2ccccc12`, the Potency entry is “inactive”.

As for `O=C(N1CCOCC1)N1CCN(S(=O)(=O)c2ccc(Cl)cc2)CC1`, the Potency entry was “inactive”.

On to `Cc1nc2oc3c(NCC4CCCO4)ncnc3c2c2c1COC(C)(C)C2` (centres undefined), for which the Potency result was “inactive”.

`O=C(CSc1nnc(-c2c[nH]c3ccccc23)o1)N1c2ccccc2CCc2ccccc21`: the Potency entry was “inactive”.

Regarding `CC(=O)Nc1ccc(-c2cc(-c3ccc(NC(C)=O)cc3)nc(-c3ccc(NC(C)=O)cc3)n2)cc1`, the Potency is 79.4 µM (active).

On to `c1ccc2c(c1)NCC1CCCN21` (centres undefined), for which the Potency result was “inactive”.

Take `O=C(CC(=O)c1ccccc1)Nc1cc(C(F)(F)F)ccc1Cl`: the Potency result is “inactive”.

In the case of `COc1ccc(C)cc1N(C(=O)c1snc(C(N)=O)c1N)C(C(=O)NC1CCCC1)c1ccc(F)cc1` (centres undefined), the Potency entry was “inactive”.

As to `O=C1Cc2ccccc2Sc2c(OCCN3CCCCC3)cccc21`, the Potency entry is “inactive”.

Regarding `C[C@@H]1CN(C(=O)c2nc3ccc(Cl)cn3c2CNCC[C@@H]2C[C@@H]3C=C[C@H]2C3)C[C@H](C)O1`, the Potency result is “inactive”.

Take `O=C(Nc1cc(Br)ccc1O)c1cc(-c2ccc3c(c2)OCO3)on1`: the Potency entry was “inactive”.

Take `CCOC(=O)N1CCN(Cc2nnc(-c3ccccc3C)o2)CC1`: the Potency entry was “inactive”.

For the compound `O=C(c1cc(F)c(F)cc1Cl)N1CCN(c2ncccn2)CC1`, the Potency entry was “inactive”.

With `COc1ccccc1/C=C/C(=O)NC(=S)Nc1ccc(S(=O)(=O)N(C)c2ccccc2)cc1`, the Potency entry is “inactive”.

As to `COC(CSc1nc(N)c2c3c(sc2n1)CN(C)CC3)OC`, the Potency result was “inactive”.

Take `CCOc1cc(C(c2c(C)[nH][nH]c2=O)c2c(C)[nH][nH]c2=O)cc(Br)c1OC`: the Potency entry is “inactive”.

As for `O=[N+]([O-])CC(c1ccccc1)P(=O)(c1ccccc1)c1ccccc1` (centres undefined), the Potency result was “inactive”.

For `COc1ccc(-c2cc(-c3ccc(C)cc3)n[nH]2)c(O)c1`, the Potency result is “inactive”.

On to `O=C(/C=C/c1ccccc1)NC(NC(=S)Nc1cc(Cl)ccc1Cl)C(Cl)(Cl)Cl` (centres undefined), for which the Potency result was “inactive”.

For `COc1cc(O)c(C(=O)c2ccccc2)cc1O`, the Potency entry is “inactive”.

In the case of `CCCN(CCC)CCCNC(=O)c1cc2c(=O)[nH]c3ccccc3c2s1`, the Potency result is “inactive”.

With `c1ccc2c(c1)nc(N1CCOCC1)c1c3ccccc3[nH]c21`, the Potency entry was “inactive”.

Take `C[C@H](NC(=O)c1cc2c(cn1)[nH]c1ccccc12)C(=O)O`: the Potency was 79.4 µM (active).

In the case of `Cc1cccc(NC(=S)NC(NC(=O)OCc2ccccc2)C(Cl)(Cl)Cl)c1` (centres undefined), the Potency entry was “inactive”.

For `CCc1cc2c(N3CCN(C(=O)c4ccco4)CC3)ncnc2s1`, the Potency was 100 µM (active).

Regarding `O=C(NC(=S)Nc1nc(-c2ccc(Br)cc2)cs1)c1cccnc1`, the Potency result is “inactive”.

On to `O=C(CS)Nc1ccc2ccccc2c1`, for which the Potency entry is “inactive”.

In the case of `O=C(CC(Sc1ccc(Br)cc1)C(=O)O)c1ccc(F)cc1` (centres undefined), the Potency entry was “inactive”.

`CN1CCN(CC(=O)c2ccccc2F)CC1`: the Potency entry was “inactive”.

Turning to `CCCCCC1CCC(C(=O)NCCN2CCOCC2)CC1` (centres undefined), the Potency result was “inactive”.

For the compound `COc1cccc(C(=O)/C=C/Nc2ccc(S(=O)(=O)Nc3ccc(C(C)=O)cc3)cc2)c1`, the Potency entry was “inactive”.

As to `CCOC(=O)CCC(=O)NCc1ccc2c(c1)cc(C)n2C`, the Potency entry was “inactive”.

These data come from PubChem BioAssay AID2778 (National Center for Advancing Translational Sciences (NCATS), 2010).
